Assay outcomes as filed in PubChem.
PLK1 PBD block: qHTS for Inhibitors of PLK1-PDB (polo-like kinase 1 - polo-box domain): Primary Screen | Plk1 PBD binding of FITC phosphopeptide, fluorescence polarization | Potency, µM, without a hit: max response, negative = inhibition, hits mostly inhibitors | 360,000 compounds, 2.8% hits; also: series mostly up to about 57 µM; % is scaled to controls: 0 for no effect and ±100 for the full control effect; nearly all actives have a fitted effect of over 65% in size
VDR inhibitor: Inhibitors of the vitamin D receptor (VDR): qHTS | Vitamin D3 receptor (Homo sapiens), P11473 | VDR-SRC2-3 peptide fluorescence polarization, 2 h | Potency, µM, for the others: max response, negative = inhibition, hits mostly inhibitors | 400,000 compounds, 0.93% hits | AID 504847, 2011; also: % is scaled to controls: 0 for no effect and ±100 for the full control effect
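Fluorescence polarization assay of small-molecule disruption of VDR binding to coregulator peptide SRC2-3. Compounds and controls pin-transferred, then read after 2 h incubation at ambient room temperature.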
JMJD2A Tudor: qHTS Assay for Inhibitors of JMJD2A-Tudor Domain | Potency, µM (doses to about 114 µM), for inactives: at the highest dose activity change, negative = inhibition, hits mostly inhibitors | 390,000 compounds, 4.4% hits | AlphaScreen JMJD2A-Tudor / H3K4me3 peptide binding; also: % is scaled to controls: 0 for no effect and ±100 for the full control effect; nearly all actives have a fitted effect of over 50% in size
HP1b binding inh: HTS for Inhibitors of HP1-beta Chromodomain Interactions with Methylated Histone Tails | Potency, µM (top dose mostly 114 µM), inactives show at the top dose activity change, negative = inhibition, usual class: inhibitors | AlphaScreen HP1-beta / biotin-H3K9me3 peptide binding | Chromobox protein homolog 1 (Homo sapiens), P83916 | AID 540317, 2011 | 390,000 compounds, 0.56% hits; also: nearly all actives have a fitted effect of over 70% in size
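AlphaScreen: HP1-beta (50 nM) preformed 30 min with biotin-H3(1-18)K9me3 peptide (50 nM) in PBS pH 7.4, 0.01% Tween-20. Compound added for 30 min at RT, then streptavidin donor/nickel chelate acceptor beads (10 ug/mL) for 30 min.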
BAZ2B block: qHTS Assay for Inhibitors of BAZ2B. AlphaScreen BAZ2B-H3K14Ac peptide displacement. 360,000 compounds, 4.4% hits. Bromodomain adjacent to zinc finger domain protein 2B (Homo sapiens), Q9UIF8. Potency, µM (top dose mostly 114 µM), without a hit: top-dose activity change, negative = inhibition, hits mostly inhibitors; also: % is scaled to controls: 0 for no effect and ±100 for the full control effect; nearly all actives have a fitted effect of over 60% in size
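In this displacement format the biotinylated H3(5-23) peptide acetylated at Lys14 serves as ligand at 50 nM, with BAZ2B at 50 nM in PBS pH 7.4 containing 0.01% Tween-20. Donor and acceptor beads are 10 ug/mL final.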
G9a block: qHTS Assay for Inhibitors of Histone Lysine Methyltransferase G9a; Histone-lysine N-methyltransferase EHMT2 (Homo sapiens), Q96KQ7; G9a H3K9 monomethylation, AlphaScreen, 2 h; Potency, µM (doses to about 102 µM), for inactives: at the top dose activity, negative = inhibition, most hits filed as inhibitors; 350,000 compounds, 8.8% hits; also: % is scaled to controls: 0 for no effect and ±100 for the full control effect; nearly all actives have a fitted effect of over 75% in size
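Compounds were preincubated with 20 nM G9a for 15 min, after which biotinylated H3K9 peptide (500 nM) and SAM (20 uM) started a 2 h room-temperature reaction. Monomethylated product was quantified by antibody-based AlphaScreen chemiluminescence.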
An asterisk follows results filed as active; [ ] = remark or other dose. This is a sample that favours compounds with a hit; in the whole collection about 11% have one here. Calls follow the shape of the dose curve; as a rule, active = well fitted curve in the direction sought with a large enough effect; inconclusive = small, poorly fitted or top-dose-only effect, or another doubt; inactive = no such curve, though single readings can be large; an effect the other way counts as inactive or inconclusive. Potency is read from the fitted curve at half-maximal effect.

What do the screens show for `O=[N+]([O-])c1cccc2c3c([nH]c12)CCCC3`?
PLK1 PBD block: -2%; VDR inhibitor: 5%; JMJD2A Tudor: -29%; HP1b binding inh: inconclusive; BAZ2B block: inconclusive; G9a block: 8.9µM*

What do the screens show for `COc1ccccc1N1CCN(C(=O)c2cc3c(C)nc4ccccc4c3o2)CC1`?
PLK1 PBD block: -12%; VDR inhibitor: -15%; JMJD2A Tudor: -33%; HP1b binding inh: 24%; BAZ2B block: inconclusive; G9a block: 50µM*

Results for Cc1ccc(NC(=O)CSc2nnc(-c3ccccn3)n2N)cc1F ?
PLK1 PBD block: 5%; VDR inhibitor: 2%; JMJD2A Tudor: -8%; HP1b binding inh: 13%; BAZ2B block: -19%; G9a block: -1%

What do the screens show for `COc1ccc(-c2cc(OC(=O)c3ccc(Cl)cc3)c3c(C)oc(C)c3c(=O)c2)cc1`?
VDR inhibitor: inconclusive; JMJD2A Tudor: inconclusive; HP1b binding inh: 0%; BAZ2B block: 40µM*; G9a block: inconclusive

How did CN(C)CCNC(=O)C1CCN(c2ncnc3c2nc2n3CCCCC2)CC1 do in these assays?
VDR inhibitor: 6%; JMJD2A Tudor: -21%; HP1b binding inh: 30%; BAZ2B block: 2%; G9a block: -10%[59 µM]

How did Cc1ccc(NC(=O)CN2C(=O)N/C(=C/c3cc(C)n(-c4cccc(C(=O)O)c4)c3C)C2=O)cc1 do in these assays?
PLK1 PBD block: inconclusive; VDR inhibitor: -15%; JMJD2A Tudor: inconclusive; HP1b binding inh: inconclusive; BAZ2B block: 22µM*; G9a block: 13µM*

Results for C/C(=C\c1ccc(C)o1)C(=O)c1c(C)cc(C)[nH]c1=O ?
PLK1 PBD block: -15%; VDR inhibitor: -22%; JMJD2A Tudor: -19%; HP1b binding inh: 20%; G9a block: 50µM*

What do the screens show for `Cc1ccnc(NCc2cc(Cl)cc(Cl)c2O)c1`?
PLK1 PBD block: -1%

How did O=S(=O)(c1ccc(=S)[nH]c1)N1CCCCCC1 do in these assays?
PLK1 PBD block: inconclusive; VDR inhibitor: inconclusive; JMJD2A Tudor: 4%; HP1b binding inh: 32%; BAZ2B block: 1%; G9a block: inconclusive

Results for Cc1cc(C)cc(C(=O)NC(CC(N)=O)c2ccc(NC3CCCCCCCCCCC3)c([N+](=O)[O-])c2)c1 (stereo not given) ?
PLK1 PBD block: 0%; VDR inhibitor: 17%; JMJD2A Tudor: inconclusive; HP1b binding inh: -3%; BAZ2B block: inconclusive; G9a block: 45µM*

How did CCN1C(=NCCOC)N[C@@H](c2ccccc2)[C@H](C(=O)OC)[C@H]1C do in these assays?
PLK1 PBD block: -15%; VDR inhibitor: 12%; JMJD2A Tudor: -17%; HP1b binding inh: 16%; BAZ2B block: 50µM*; G9a block: -11%[12.7 µM]

How did O=C(CCC(=O)OCc1ccc(Br)cc1)Nc1ccccc1 do in these assays?
PLK1 PBD block: 27µM*; VDR inhibitor: inconclusive; JMJD2A Tudor: 50µM*; HP1b binding inh: 16%; BAZ2B block: 8%; G9a block: 12%[59 µM]

Results for Cc1ccc(Nc2nc3ccccc3c3nncn23)cc1C ?
VDR inhibitor: 18%; JMJD2A Tudor: -25%; HP1b binding inh: 28%; BAZ2B block: 8%; G9a block: 21%[59 µM]

How did CCCCNCCCOc1ccc(C)cc1Br do in these assays?
PLK1 PBD block: -11%; VDR inhibitor: -14%; JMJD2A Tudor: 20µM*; HP1b binding inh: inconclusive; BAZ2B block: 56µM*; G9a block: 50µM*

How did COc1ccc(NC(=O)C(Cl)=C(Cl)Cl)cn1 do in these assays?
PLK1 PBD block: 1%; VDR inhibitor: -20%; JMJD2A Tudor: -2%; HP1b binding inh: 24%; BAZ2B block: 5%; G9a block: 25%

How did Cn1cnc([N+](=O)[O-])c1S(=O)(=O)Oc1cccc2ccccc12 do in these assays?
PLK1 PBD block: 8.4µM*; VDR inhibitor: inconclusive; JMJD2A Tudor: -34%; HP1b binding inh: -4%

How did CCOC(=O)c1ccccc1NC(=O)CSc1nc2ccccc2c(=O)n1CCCN1CCOCC1 do in these assays?
PLK1 PBD block: 2%; VDR inhibitor: -6%; JMJD2A Tudor: inconclusive; HP1b binding inh: -4%

What do the screens show for `Cc1oc2c(c(C)cc3oc(=O)c(CC(=O)N[C@@H](CCCNC(N)=O)C(=O)O)c(C)c32)c1C`?
PLK1 PBD block: -7%; VDR inhibitor: -18%; JMJD2A Tudor: -7%; HP1b binding inh: 24%; BAZ2B block: 17%; G9a block: 34%[0.501 µM]

Results for COc1ccc(CN2CCN(CCCCOc3ccc(Cl)cc3)CC2)c(OC)c1OC ?
PLK1 PBD block: -8%; VDR inhibitor: 17%; JMJD2A Tudor: 6.3µM*; HP1b binding inh: inconclusive; BAZ2B block: 18µM*; G9a block: 14µM*

Results for CSc1ncc(CN2CCCC(C(=O)Nc3ccc(-c4ccco4)cc3)C2)cn1 (stereo not given) ?
PLK1 PBD block: -13%; VDR inhibitor: inconclusive; JMJD2A Tudor: inconclusive; HP1b binding inh: -20%[57 µM]; BAZ2B block: inconclusive; G9a block: 10µM*

What do the screens show for `Cc1ccc(S(=O)(=O)/N=C2\C=C(NS(=O)(=O)c3ccccc3)C(=O)c3ccccc32)c(C)c1`?
PLK1 PBD block: 19µM*; VDR inhibitor: -13%; JMJD2A Tudor: 22µM*; HP1b binding inh: 22µM*

What do the screens show for `COc1cc2c(cc1OC)/C(=C/C(=O)c1ccc(C)cc1)NCC2`?
PLK1 PBD block: -12%; VDR inhibitor: 1%; JMJD2A Tudor: inconclusive; HP1b binding inh: -12%; BAZ2B block: inconclusive; G9a block: 50µM*

Results for COCCn1c(-c2cccs2)csc1=Nc1cccnc1 ?
PLK1 PBD block: -20%; VDR inhibitor: -15%; JMJD2A Tudor: inconclusive; HP1b binding inh: -4%; BAZ2B block: 45µM*; G9a block: inconclusive

What do the screens show for `O=C(Cn1cc(S(=O)(=O)c2ccccc2)c(=O)c2cc(Cl)ccc21)Nc1ccc2c(c1)OCO2`?
VDR inhibitor: -10%; JMJD2A Tudor: -1%; HP1b binding inh: 38%; BAZ2B block: 0%; G9a block: -5%[59 µM]

Results for COc1ccc(CCNS(=O)(=O)c2ccc(Br)s2)cc1 ?
PLK1 PBD block: -4%; VDR inhibitor: 0%; JMJD2A Tudor: -6%; HP1b binding inh: 62%; BAZ2B block: -13%; G9a block: 30%
